These results are taken from PubChem BioAssay AID1788 (Vanderbilt High Throughput Screening Facility, 2009).

Unmarked numbers belong to inactive results. How the calls were made is not given here.

This test has as its system Calcium channel L-type (rat). In words: PubChem AID 1788. The settings on record: MDS Pharma lead profiling panel, radioligand binding, benzothiazepine site, at 10 µM, hits give high values.

One may read the inhibition as the relative decrease from the control value, in per cent. As for `CCOC(=O)N1CCC(NCCNC(=O)c2ccccc2C)CC1`, the inhibition was -4%.
